Laboratory results taken from PubChem BioAssay (NCI).
Several values for one entry are separate records, joined by “and”; a condition that tells them apart may be missing. Equal entries are not always repeated. Compounds without any hit were thinned out: in the full panel of roughly 83,000, 20% have a hit.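 Single-concentration screen, 48 h exposure, 96-well plates. Endpoint: percent growth. Below 10 = active.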 Unmarked numbers belong to inactive results. Activity calls are given as the source filed them.

Tested on: COLO 205 colon
Assay: NCI-60 one-dose screen, 48 h (100 = growth as untreated, 0 = no growth, -100 = all killed)
Conditions: 0.01 µM
Procedure: Cells are grown in 96 well plates and exposed to the test compound for 48 hours. Compounds are tested at a single concentration, which is 10^-5 M for most compounds. The reported endpoint is percent growth (GI% or GIPRCNT), where numbers from 0 - 100% represent growth inhibition, and numbers from -100% - 0 represent cell death. For example, a value of 40 represents 60% growth inhibition. A value of 0 means no net growth occurred over the course of the experiment. A value of -40 indicates 40% of cells at the beginning of the experiment died by the end of the experiment. A value of -100 means all cells are dead at the end of the experiment.
NCI-60 Human Tumor Cell Lines Screen was performed using the standard one-dose NCI protocol, which is described in more detail at https://dtp.cancer.gov/discovery_development/nci-60/default.htm.
Compounds with GIPRCNT values below 10 were considered active. Activity score was based on GIPRCNT using the following formula: […]
Score is 0 for GIPRCNT values of 100 or above, 50 for GIPRCNT values of 0, and 100 for GIPRCNT values of -100.

Structure (SMILES)	growth
CC(=O)O[C@H]1C(=O)[C@@]2(C)[C@H]([C@H](OC(=O)c3ccccc3)[C@]3(O)C[C@H](OC(=O)[C@H](O)[C@@H](NC(=O)c4ccccc4)c4ccccc4)C(C)=C1C3(C)C)[C@]1(OC(C)=O)CO[C@@H]1C[C@@H]2O	13.4%

Same assay, conditions: 2.5 µM

Structure (SMILES)	growth
CC(=O)O[C@H]1C(=O)[C@@]2(C)[C@H]([C@H](OC(=O)c3ccccc3)[C@]3(O)C[C@H](OC(=O)[C@H](O)[C@@H](NC(=O)c4ccccc4)c4ccccc4)C(C)=C1C3(C)C)[C@]1(OC(C)=O)CO[C@@H]1C[C@@H]2O	-54.6% (active)

Same assay, conditions: 5 µM

Structure (SMILES)	growth
CC(=O)O[C@H]1C(=O)[C@@]2(C)[C@H]([C@H](OC(=O)c3ccccc3)[C@]3(O)C[C@H](OC(=O)[C@H](O)[C@@H](NC(=O)c4ccccc4)c4ccccc4)C(C)=C1C3(C)C)[C@]1(OC(C)=O)CO[C@@H]1C[C@@H]2O	-47.9% (active)

Same assay, conditions: 10 µM

Structure (SMILES)	growth
Cc1cc(N=C2C=CC(=[N+](C)C)C=C2)c(N)cc1N	95.8%
N#C/C(=C/N1C(=O)/C(=C/c2ccc([N+](=O)[O-])cc2)SC1=S)c1nc2ccccc2s1	90.3%
CN(C)CCNc1cccc2sc3ccc(O)cc3c(=O)c12	34.9%
CC1CCC2(C(=O)O)CCC3(C)C(=CCC4C5(C)CC(O)C(O)C(C)(CO)C5C(O)CC43C)C2C1C (stereo not given)	112%
N#CC(=C1C=CC(=NO)C=C1)c1ccccc1	30.4%
NCc1c(O)ccc2ccccc12	105%
O=Nc1ccc(Nc2ccccc2)cc1	105%
O=c1[nH]cc(/C=N\Nc2ccccc2)c(=O)[nH]1	67.9%
O=[N+]([O-])c1cc(S(=O)(=O)Nc2ccccc2)ccc1Cl	119%
O=C(O)c1ccccc1.[Ag]	25.8%
CCOC(=O)[C@]1(Br)CC[C@@]1(Br)C(=O)OCC	116%
Cc1c(-c2ccccc2)[nH]c2ccccc12	115%
O=C1c2cccc3cc([N+](=O)[O-])cc(c23)C(=O)N1CCN1CCCC1	-13.8% (active)
CC[C@@]1(OC(=O)CN(C)C)C(=O)OCc2c1cc1n(c2=O)Cc2cc3c(N)cccc3nc2-1	17.5%
CN(C)c1ccc(/C=C/c2ccnc3ccccc23)cc1N	62.9%
CC(=O)O[C@H]1C(=O)[C@@]2(C)[C@H]([C@H](OC(=O)c3ccccc3)[C@]3(O)C[C@H](OC(=O)[C@H](O)[C@@H](NC(=O)c4ccccc4)c4ccccc4)C(C)=C1C3(C)C)[C@]1(OC(C)=O)CO[C@@H]1C[C@@H]2O	9.93% (active) and -37.3% (active)
O=C1C(Cl)=C(Cl)C(Cl)(Cl)C(Cl)C1(Cl)Cl (stereo not given)	105%
S=C1SCN(CCc2ccccc2)CN1CCc1ccccc1	99.2%

Structure (SMILES)	growth
S=P(N1CC1)(N1CC1)N1CC1	106% and 121%
CCC(=O)Oc1ccc(/C=N/NC(N)=S)nc1	79.5%
Cn1c2nc3ccccc3c-2nc2ccccc21	86.7% and 83.9%
O=C1C=CC(=O)N1c1ccc(N2C(=O)C=CC2=O)cc1	95.2%
C=C1N(C)c2ccc(Cl)cc2C1(C)C	23.7%
O=S(=O)(c1cc(Cl)ccc1O)c1cc(Cl)ccc1O	105%
O=C(CNS(=O)(=O)Cc1ccccc1)NNc1ccccc1	75.2%
CN(CC(=O)O)c1ccc(/C=C/c2ccnc3ccccc23)cc1	91.2%
COc1ccc2oc(-c3ccc(Cl)cc3)c(N3CCN(C)CC3)c2c1	-72.5% (active)
Cc1cc(C)c(N2C(=O)CC(Sc3ccccc3N)C2=O)c(C)c1 (stereo not given)	84.8%
COc1ccc2c(c1)[nH]c1c(/C=C/c3ccccc3)nccc12	14.4%
COc1ccc(C(C#N)=C2C=CC(=NO)C=C2)cc1	127%
Cn1ncc2cc3c(Nc4ccc(Cl)cc4)cccc3nc21	96.1%
COc1cccc(C(c2cc3c(cc2O)OCO3)N2CCOCC2)c1OC (stereo not given)	111%
O=C(NC(=S)Nc1ccccn1)c1ccccc1	101%
COc1ccc(N)c2c1C(=O)c1ccccc1C2=O	111%
Cc1cc(O)c2c(c1O)C(=O)C13C(=C2O)C(=O)C2C(O)C1C1C(O)C3C(=O)C3=C(O)c4c(O)cc(C)c(O)c4C(=O)C321 (stereo not given)	-30.4% (active)
O=C1c2ccccc2CCC1(Br)Br	-68.2% (active)

Same assay, conditions: 100 µM

Structure (SMILES)	growth
S=P(N1CC1)(N1CC1)N1CC1	78.6%
